Pf Dd2 growth: qHTS Primary assay for Inhibitors of Plasmodium falciparum Dd2 growth in vitro; P. falciparum Dd2 growth, SYBR Green, 72 h; Potency, µM (series often up to 28.9 µM), for inactives: at the top dose activity, negative = inhibition, actives largely listed as inhibitors; 120,000 tested, 4.3% active; AID 1347417, 2020; active = well fitted inhibition curve with a large enough effect;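 note: plate controls were DMSO vehicle for no effect and reference drug for full effect; nearly all actives have a fitted effect of over 65% in size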
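Readout: SYBR Green fluorescence, 485 nm excitation, 535 nm emission, after ~16 h lysis at 37C. Before that, Dd2-infected red cells (2.5% hematocrit) grew 72 h with compound, 29 uM top final concentration.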
Numbers without * were called inactive; i = inactive; ! = not active in a repeat; [ ] = another dose, or the depositor's remark. The sample as a whole holds a higher share of hits than the screen did. Potency is the fitted concentration of half-maximal effect.

SMILES	Pf Dd2 growth
CCCC(=O)N1CC(=O)Nc2ccc(Cl)cc2C1c1ccccc1 (configuration not stated)	-10%
COc1cc(NC(=O)N[C@H]2CO[C@H]3[C@@H]2OC[C@@H]3Nc2nccc(-c3ccc(-c4ccccc4)cc3)n2)cc(OC)c1	-27%
COCCNS(=O)(=O)c1cc(C(=O)O)cc(-c2cccc(C(C)N(C)C)c2)c1 (configuration not stated)	-3%
CC1CCC(NC(=O)c2ccc3c(c2)N(Cc2ccccc2F)C(=O)c2ccccc2S3=O)CC1 (configuration not stated)	10µM*
CCSc1nc2ccccc2c(OCc2cc(C(=O)OC)ccc2OC)c1C(=O)OC	-9%
Cc1cccc(C(=O)NCc2nnc3cc(-c4nc(C)no4)ccn23)c1	i
Cc1cccc(CSc2nc3cc(C(=O)NC4CCCC4)ccc3c(=O)n2Cc2ccccc2)c1	18%
Cc1ccc2nc(C3CCCN(CC4CCCC4)C3)[nH]c(=O)c2c1 (configuration not stated)	8.9µM*!
CCCCCC(=O)Nc1nc2c(s1)C[C@@H]1[C@](C)(CO)[C@H](O)CC[C@@]1(C)[C@@H]2CC(=O)N[C@H](C)c1ccccc1	5µM*
Cc1ccc(S(=O)(=O)N2CCc3c(C(=O)NCC(C)C)cccc32)cc1	-9%
COc1ccc(-c2nc(-c3c(C)noc3C)cc3cc(C(C)C)oc23)cn1	8.9µM*
O=C1CCN(S(=O)(=O)c2ccccc2)CCCN(C(=O)Cc2ccccc2)CCN1	i
O=C(c1cccn2c(=O)c3cc(Cl)ccc3nc12)N1CCN(c2ccccc2F)CC1	i
Cc1ccc(C2Cn3nnc(-c4nc(-c5ccc6c(c5)OCO6)no4)c3CO2)c(C)c1 (configuration not stated)	-12%
COc1ccc(C2=NOC3(CCN(C(=O)c4ccccc4OC)C3)C2)cc1 (configuration not stated)	i
COCC(=O)N1CCc2nc(N3CCc4ccccc4C3)[nH]c(=O)c2CC1	i[5.79 µM]
CCN1CCC(N(Cc2cccc(OC)c2)C(=O)Nc2ccc(C)cc2Cl)CC1	-14%
O=C(C1CCCC1)N1CC2(CCCCN2Cc2cccnc2)Cc2ccccc21 (configuration not stated)	7.9µM*
CCCNC(=O)c1ccc(-n2c(-c3ccccc3)cc3c2CCC(C)C3)cc1 (configuration not stated)	i
CN(CC1CCCN(CCc2cccc(C(F)(F)F)c2)C1)C(=O)c1ccc2[nH]ccc2c1 (configuration not stated)	10µM*
COCC1CN(C(=O)NCc2cccc(OC)c2)CC12CCNCC2 (configuration not stated)	i
COCCOc1ccc2c(n1)CCN(C(=O)Nc1ccc(C)c(C)c1)C2	-21%
O=C(Cn1ncc2c3ccccc3n(Cc3ccc(F)cc3)c2c1=O)NC1CCCCCC1	i
CCc1noc(CC2CCOC3(CCN(S(=O)(=O)c4ccccc4Cl)CC3)C2)n1 (configuration not stated)	i
CC(NC(=O)c1cc(S(N)(=O)=O)ccc1F)c1ccc2c(c1)OCCCO2 (configuration not stated)	-4%
SMILES	Pf Dd2 growth
CCN(C(=O)c1cc2c(Cl)nc3ccc(C)cc3c2s1)c1cc(OC)ccc1OC	8.9µM*
CCn1nc(CC(C)C)cc1C(=O)NCc1cc(-c2cccc(F)c2)no1	-17%
COc1ccccc1Nc1nn2c(=O)c3ccc(C(=O)NC(C)c4ccccc4)cc3nc2s1 (configuration not stated)	-14%
O=C(Cc1cccc(Cl)c1)N1CCn2c(nnc2-c2ccccc2)C1	-1%
Cc1nn(Cc2ccccc2)c(C)c1[C@@H]1C=C[C@@H](NS(=O)(=O)c2cccs2)C1	13µM*
O=C(CN1C(=O)COc2ccc(C(=O)COc3ccc(F)cc3)cc21)Nc1ccccc1	i
Cc1ccc(S(=O)(=O)NC[C@H]2O[C@@H](CO)[C@@H](O)[C@H]2N2CCN(c3ccc(F)cc3)CC2)cc1	1%
CCc1ccc2oc(-c3cccc(NC(=O)COc4ccccc4Cl)c3)nc2c1	42%
CN(C)c1nccnc1OC1CCN(C(=O)CCC(=O)c2ccc(F)cc2)C1 (configuration not stated)	5.6µM*
COc1ccc(CNC(=O)CSc2ncc3c(n2)-c2cc(Cl)ccc2N(Cc2ccccc2)S3(=O)=O)cc1	-29%
Cc1nn(-c2ccc(C(C)(C)C)cc2)c(C)c1[C@@H]1C=C[C@@H](NC(=O)COCC(=O)O)C1	2%[44.1 µM]
CCc1nc(SC)ncc1C(=O)N1CCN(c2cc(Cl)ccc2C)CC1	i
COc1coc(C(=O)N2CCCC(c3ccccc3)(c3ccccc3)C2)cc1=O	-5%
CC(C)OCCCNC(=O)C1Cn2cccc2C(=O)N1Cc1cccnc1 (configuration not stated)	-13%
CCCS(=O)(=O)NCCc1ncc(C)n1CCOC	-7%
CN(C)Cc1nnc(C2CCN(C(=O)c3cn[nH]c3-n3cnnn3)CC2)n1C	-1%
Cc1ccccc1C(=O)N1CC(c2nc(CCc3ccccc3)no2)C1	-19%
COc1ccc(Nc2cnc3ccc(-c4ccc(OC)c(OC)c4)nn23)cc1OC	i
COC(=O)[C@@H]1Cc2ncn(Cc3ccc(OC)cc3)c2CN1Cc1cccc(C#N)c1	13µM*
O=[S+]([O-])(c1cccc(C(F)(F)F)c1)N1CCc2nc(C3CC3)nc(-c3ccc(Cl)cc3)c2C1	-11%
CCN1C(=O)C2CC3(CCN(C(=O)c4cnc(C)cn4)CC3)CN2C1=O (configuration not stated)	10%
C=CCn1cc2c3c(cccc31)[C@H](CC(C)C)N[C@H](C(=O)NCCN(C)C)C2	-3%[44.1 µM]
CCOC(=O)N1CCN(Cc2nc3cc(NC(=O)c4ccccc4OC)ccc3n2C(C)C)CC1	-2%
COCCCNC(=O)C1CCN(Cc2nc(-c3ccc(OC)c(OC)c3)oc2C)CC1	8%
Cc1nnc(N2CCC(C(=O)NC3CCCCC3)CC2)c2nn(-c3ccccc3)c(C)c12	42%
SMILES	Pf Dd2 growth
CC(=O)N1CCC(C(=O)N2CCC3(CC2)NC(=O)N(c2ccccc2)N3)CC1	20%
CCC(Sc1nncn2c1cc1occc12)C(=O)Nc1ccc(C)c(Cl)c1 (configuration not stated)	14µM*
CC(C)(C)C1CCc2nc(NC(=O)Cc3ccc(Cl)cc3)sc2C1 (configuration not stated)	10µM*
COc1ccc(CN2CCc3nc(C4CC4)nc(-c4ccc(O)cc4)c3C2)cc1	i
COCCNC(=O)c1cc(C2CC2)nc2onc(C3CCNC3)c12 (configuration not stated)	3%
COc1ccc(-c2cc(N3CCCC(NC(=O)c4cccc(N(C)C)c4)C3)n[nH]2)cc1 (configuration not stated)	i
COc1ccc(C(=O)N2CCN3C(=O)c4cc(-c5ccc(Cl)cc5)ccc4NC(=O)[C@@H]3C2)cc1	6.3µM*
Cc1noc2c(-c3ccc(N4CCOCC4)cc3)cc(-c3ccccc3)nc12	i

Assay outcomes deposited in PubChem BioAssay by National Center for Advancing Translational Sciences (NCATS).
